Source: ChEMBL document CHEMBL4513216, “Probing the Open Global Health Chemical Diversity Library for Multistage-Active Starting Points for Next-Generation Antimalarials” (ACS Infect Dis, 2020)
Screen size: about 69,000 compounds; about 8,600 (12%) showed an effect of 50% or more. Many of the other results were omitted from the sample, so strong results are more common in it than they were.

The compounds below were run on Plasmodium berghei (assay: Screen against P. berghei liver stage (PbLuc), transformed with Luciferase, at 10uM). Details: tested at 10 uM.
Format: functional, HepG2
`CN(C)c1nc(N)nc(CN2CCCC2c2cccs2)n1` (stereo unspecified) gave an INHIBITION of 70%. For `c1cnnc(N2CCCC(NCc3cccc4c3OCO4)C2)c1` (stereo unspecified), the INHIBITION was 53.7%. With `COC[C@]1(O)CCN(C2CCN(c3ccc(F)c(F)c3)CC2)CC1(C)C` the INHIBITION was 39.4%. Compound `CN1CCCN(C(=O)NCc2cc(Br)cs2)CC1` has an INHIBITION of -13.935%. `CC(C)n1[nH]c(=O)c2c1NC(=O)CC2C1CCCCC1` (stereo unspecified) was tested, and the INHIBITION was -25.6%. `CCc1cc(N2CCC(NC3CCOCC3)CC2)nc(N(C)C)n1` showed an INHIBITION of 29.1%. `N#Cc1ccc(C(=O)N(Cc2ccncc2)C2CC2)cc1` showed an INHIBITION of -19.4%. For `CCn1c(C)nnc1SCCn1cc(-c2ncc[nH]2)nn1`, the INHIBITION was 7.1%. Work on `COCCC(=O)N1CCC2(CCN(Cc3cccc(F)c3)C2)C1` (stereo unspecified) yielded an INHIBITION of 57.9%. For `COc1nc2c(cc1C(=O)N1CCCCC1c1ccccn1)CCC2` (stereo unspecified), the INHIBITION was -34.4%. `CN(Cc1cc2cc(F)ccc2[nH]1)C(=O)C1CC(=O)N(C2CCCC2)C1` (stereo unspecified) showed an INHIBITION of 26.5%. With `COc1ccc(CN2C[C@@H](N(C)Cc3ccco3)[C@H]3OCCC[C@H]32)cc1` the INHIBITION was 31.8%. `O=C(NC1CC1)N1CC[C@H](OCC2CC2)[C@@H]1Cc1cccnc1` was tested, and the INHIBITION was 29%. `CCn1c(CN(C)Cc2cnc(C)s2)nc2c(F)cccc21` gave an INHIBITION of 37.8%. Compound `O=S(=O)(c1ccccc1)N1CCC2(CCCN2Cc2cccnc2)C1` (stereo unspecified) has an INHIBITION of 55.5%. In the case of `CN(Cc1cn(CC2CCNCC2)nn1)CC1CCCCO1` (stereo unspecified), the INHIBITION was -1.04%. Compound `Cc1nc(-c2cnn(C)c2)nc2c1CN(C(=O)c1ccc[nH]1)CC2` has an INHIBITION of 57.1%. Compound `CCn1nnc2c1C(COCC(=O)N(C)C)CN(Cc1ccco1)C2` (stereo unspecified) has an INHIBITION of -3.26%. In the case of `CN(CCc1ccccn1)C(=O)c1cn2c(n1)CNCC2`, the INHIBITION was 66.5%. With `CC(C)NC(=O)c1nnn(-c2ccc(F)cc2)c1C1CC1` the INHIBITION was -38.2%. `CCCS(=O)(=O)N1CCC(NC(=O)c2cc(CC)c(C)s2)CC1` was tested, and the INHIBITION was 2.91%. `CC[C@H](C)Nc1ncc(-c2cccc(NC(=O)CNC)c2)cn1` was tested, and the INHIBITION was -21.1%. In the case of `CCn1nc(C)c(CCNC(=O)C2CCCN(C3CCCC3)C2)c1C` (stereo unspecified), the INHIBITION was -23.4%. With `CS(=O)(=O)c1snnc1C1CCN(Cc2cccnc2)CC1` the INHIBITION was 48.6%. Compound `O=C1CC(NCc2cnc(N3CCCC3)nc2)CN1c1ccccc1` (stereo unspecified) has an INHIBITION of 43.9%. Work on `Cc1cccc2nc(C(=O)N3CCCC[C@]4(C)NC(=O)CC[C@H]34)cn12` yielded an INHIBITION of 22%. With `Cc1cncc(C2CCN(C(=O)c3ccc(-n4cccn4)nc3)CC2)n1` the INHIBITION was -35.5%. For `O=C(C1CC1)N1CC[C@H]2C(=O)N(c3ccsc3)CCO[C@H]2C1`, the INHIBITION was 33%. With `CCS(=O)(=O)N1CCC(NC(=O)c2cc(C)ccc2O)CC1` the INHIBITION was 8.665%. `CCNC(=O)CC1CC2(CCN(C(C)=O)CC2)c2cc(F)ccc21` (stereo unspecified) showed an INHIBITION of 31.4%. `Cc1nc(COCc2cnc3n2CCN(C2CCC2)C3C)cs1` (stereo unspecified) was tested, and the INHIBITION was -12.6%. With `FC(F)(F)c1nc(NC2CCCC2)c2ccccc2n1` the INHIBITION was 88.4%. `Cn1cc(CN2CCOC(c3nccnc3-c3cccc(F)c3)C2)cn1` (stereo unspecified) gave an INHIBITION of 23%. With `Fc1cccc(Cl)c1Cn1ncnc1CSCCN1CCCC1` the INHIBITION was 39.9%. With `CN(C)c1ncc(C2Nc3ccccc3C3=NCCCN32)cn1` (stereo unspecified) the INHIBITION was 9.93%. With `COCCN1CCN(Cc2ccc(F)c(C)c2)[C@H]2CS(=O)(=O)C[C@H]21` the INHIBITION was 28.5%. With `COc1cc(N(C)Cc2cccc(-n3cccn3)c2)nc(N)n1` the INHIBITION was 80%. For `COCc1ccc(C(=O)N2CCC(c3cc4nccnc4[nH]3)CC2)cc1`, the INHIBITION was 66.5%. With `CN(Cc1ccccc1NCc1cscn1)C(=O)c1cccs1` the INHIBITION was 20.6%. `CC(C)CNC(=O)CNC(=O)c1nc(Cc2c(Cl)cccc2Cl)no1` was tested, and the INHIBITION was 41%. In the case of `Cn1c(CN2CCCc3cc(F)cc(F)c32)cc(=O)n(C)c1=O`, the INHIBITION was 12.8%. Work on `c1nc2c(c(C3CCOC3)n1)CCN(Cc1ccoc1)CC2` (stereo unspecified) yielded an INHIBITION of 12.1%. For `COc1cc(N2CC[C@@H](O)[C@@H]2Cc2ccncc2)ncn1`, the INHIBITION was 43.9%. With `O=C(c1ccoc1)N1CCC2(CC1)COC(COCc1ccccn1)C2` (stereo unspecified) the INHIBITION was 23.8%. With `CCCn1c(=O)n(CCC(=O)N(C)Cc2ccc(C)o2)c2ccccc21` the INHIBITION was 83.2%. `COc1ccc2nc(C3CC3)cc(C(=O)NCc3ncnn3C)c2c1` was tested, and the INHIBITION was 10.7%. For `CC(C)CNC(=O)CC1(Cn2cnnn2)CCCCC1`, the INHIBITION was 67.3%. Compound `Cn1ccnc1CN1CCCC2(CCN(CC3CCCO3)CC2)C1` (stereo unspecified) has an INHIBITION of 38.1%. With `CNC(=O)[C@@H]1C[C@H]2CN(Cc3ccc(C)s3)C[C@H]2N1C(C)=O` the INHIBITION was 34.6%. Compound `CC(Cn1cccn1)NC(=O)NCCc1cnn(C)c1` (stereo unspecified) has an INHIBITION of 49.6%. `CC(C)(C)c1nc(CC(=O)N2CCCC(n3cncn3)C2)cs1` (stereo unspecified) gave an INHIBITION of 47.65%.
